Source: PubChem BioAssay AID1159580 (chemical genetic matrix, 2015)
Several values for one entry are separate records, joined by “and”; a condition that tells them apart may be missing. Identical values can stand only once. Out of some 5,500 compounds screened, about 2,000 (36%) were called active. About 18% were inconclusive and are not listed. No stated cut-off is given here; in the data, active means normalized growth mostly below about 0.91 (no sharp cut-off); inconclusive means no clear call, values can overlap the other calls; inactive means mostly above about 0.92. The list shows a part of the results.

Test: chemical genetic growth profiling, strain panel (AID 1159580);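 further: tested at 20 µM; growth read once vehicle control cultures reached saturation at 30 °C; 1 = growth at the plate median or of vehicle wells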
Conditions: S. cerevisiae deletion strains, growth OD
[1] = locus YGR078C, strain PAC10, stronger effect = lower value
[2] = locus YMR263W, strain SAP30, stronger effect = lower value
[3] = locus YMR307W, strain GAS1, stronger effect = lower value
[4] = locus YNL322C, strain KRE1, stronger effect = lower value
[5] = locus YAL040C, strain CLN3, stronger effect = lower value
[6] = locus YCL061C, strain MRC1 (second series), stronger effect = lower value
[7] = locus YDR363W, strain ESC2, stronger effect = lower value
[8] = locus YNL175C, strain NOP13, stronger effect = lower value
[9] = locus YNL197C, strain WHI3, stronger effect = lower value
[10] = locus YOR083W, strain WHI5 (second series), stronger effect = lower value

Measured: normalized growth

COc1ccc(/C=C/c2cc(O)cc(O)c2)cc1
0.709 (active) and 0.967 (inactive): locus YJL095W, strain BCK1, stronger effect = lower value
inactive: locus YAL021C, strain ccr4, stronger effect = lower value 0.984 | locus YAL026C, strain drs2, stronger effect = lower value 1.01 | locus YAL030W, strain snc1, stronger effect = lower value 1.01 | locus YBL061C, strain skt5, stronger effect = lower value 1.01 | locus YBR009C, strain hhf1, stronger effect = lower value 1 | locus YBR021W, strain FUR4, stronger effect = lower value 0.949 | locus YBR023C, strain chs3, stronger effect = lower value 1 | locus YBR171W, strain sec66, stronger effect = lower value 1.02 | locus YBR229C, strain ROT2, stronger effect = lower value 0.978 | locus YBR231C, strain swc5, stronger effect = lower value 1 | locus YBR279W, strain paf1, stronger effect = lower value 1 | locus YCL011C, strain gbp2, stronger effect = lower value 0.991 | locus YCL016C, strain dcc1, stronger effect = lower value 1 | locus YCL029C, strain bik1, stronger effect = lower value 0.931 | locus YCL061C, strain MRC1, stronger effect = lower value 0.999 | locus YCL069W, strain vba3, stronger effect = lower value 1.01 | locus YCR088W, strain abp1, stronger effect = lower value 1 | locus YDL005C, strain med2, stronger effect = lower value 1.01 | locus YDL035C, strain GPR1, stronger effect = lower value 0.868 | locus YDL040C, strain nat1, stronger effect = lower value 1.01 | locus YDL101C, strain DUN1, stronger effect = lower value 0.949 | locus YDL134C, strain PPH21, stronger effect = lower value 0.895 | locus YDL185W, strain tfp1, stronger effect = lower value 0.976 | locus YDR001C, strain nth1, stronger effect = lower value 1.01 | locus YDR069C, strain doa4, stronger effect = lower value 1.02 | locus YDR137W, strain rgp1, stronger effect = lower value 1.02 | locus YDR159W, strain sac3, stronger effect = lower value 1.01 | locus YDR162C, strain NBP2, stronger effect = lower value 0.866 | locus YDR195W, strain ref2 1.06 | locus YDR297W, strain sur2, stronger effect = lower value 1 | locus YDR318W, strain mcm21, stronger effect = lower value 0.919 | locus YDR334W, strain swr1, stronger effect = lower value 1.02 | locus YDR335W, strain msn5, stronger effect = lower value 0.999 | locus YDR388W, stronger effect = lower value 0.962 | locus YDR392W, strain spt3, stronger effect = lower value 0.982 | locus YEL003W, strain gim4, stronger effect = lower value 1.01 | locus YEL037C, strain rad23, stronger effect = lower value 1.01 | locus YEL061C, strain CIN8 (second series), stronger effect = lower value 1.01 | locus YER015W, strain faa2, stronger effect = lower value 0.998 | locus YER016W, strain bim1, stronger effect = lower value 1.01 | locus YER110C, stronger effect = lower value 0.956 | locus YER111C, strain swi4, stronger effect = lower value 1.01 | locus YER155C, strain BEM2 (second series), stronger effect = lower value 1 | locus YER155C, strain BEM2, stronger effect = lower value 0.945 | locus YFR010W, strain ubp6, stronger effect = lower value 1.01 | locus YGL078C, strain dbp3, stronger effect = lower value 0.946 | locus YGL167C, strain pmr1, stronger effect = lower value 1.01 | locus YGL173C, strain kem1, stronger effect = lower value 1.02 | locus YGL227W, strain vid30, stronger effect = lower value 1.01 | locus YGL240W, strain doc1, stronger effect = lower value 1 | locus YGL248W, strain PDE1, stronger effect = lower value 0.907 | locus YGL253W, strain hxk2, stronger effect = lower value 1.01 | locus YHR013C, strain ard1, stronger effect = lower value 1 | locus YHR027C, strain rpn1, stronger effect = lower value 0.998 | locus YHR079C, strain IRE1 (second series), stronger effect = lower value 0.974 | locus YHR079C, strain IRE1, stronger effect = lower value 1.01 | locus YHR094C, strain hxt1, stronger effect = lower value 0.96 | locus YHR142W, strain chs7, stronger effect = lower value 0.99 | locus YIL073C, strain SPO22, stronger effect = lower value 0.896 | locus YIL125W, strain kgd1, stronger effect = lower value 0.955 | locus YIR030C, strain dcg1, stronger effect = lower value 0.957 | locus YJL092W, strain hpr5, stronger effect = lower value 1.01 | locus YJL095W, strain BCK1 (second series), stronger effect = lower value 1.01 | locus YJL115W, strain asf1, stronger effect = lower value 1.01 | locus YJL129C, strain trk1, stronger effect = lower value 0.986 | locus YJL134W, strain LCB3, stronger effect = lower value 0.983 | locus YJL154C, strain vps35, stronger effect = lower value 1.01 | locus YJL164C, strain tpk1, stronger effect = lower value 0.986 | locus YJL166W, strain qcr8, stronger effect = lower value 1 | locus YJL168C, strain set2, stronger effect = lower value 0.969 | locus YJL187C, strain SWE1 (second series), stronger effect = lower value 0.89 | locus YJL187C, strain SWE1, stronger effect = lower value 0.997 | locus YJR066W, strain TOR1, stronger effect = lower value 0.995 | locus YKL068W, stronger effect = lower value 0.982 | locus YKL085W, strain MDH1 (second series), stronger effect = lower value 0.946 | locus YKL085W, strain MDH1, stronger effect = lower value 0.946 | locus YKL160W, strain elf1, stronger effect = lower value 0.996 | locus YKR026C, strain gcn3, stronger effect = lower value 1 | locus YKR091W, strain srl3, stronger effect = lower value 1 | locus YLL001W, strain dnm1, stronger effect = lower value 0.997 | locus YLL026W, stronger effect = lower value 1.01 | locus YLL041C, strain sdh2, stronger effect = lower value 1.01 | locus YLR027C, strain aat2, stronger effect = lower value 1 | locus YLR039C, strain RIC1, stronger effect = lower value 0.815 | locus YLR058C, strain SHM2, stronger effect = lower value 0.931 | locus YLR102C, strain apc9, stronger effect = lower value 0.966 | locus YLR113W, strain HOG1, stronger effect = lower value 0.966 | locus YLR221C, strain rsa3, stronger effect = lower value 0.999 | locus YLR258W, strain gsy2, stronger effect = lower value 0.996 | locus YLR262C, strain YPT6 (second series), stronger effect = lower value 0.991 | locus YLR262C, strain YPT6, stronger effect = lower value 0.686 | locus YLR320W, strain mms22, stronger effect = lower value 0.991 | locus YLR342W, strain FKS1, stronger effect = lower value 1 | locus YLR357W, strain rsc2, stronger effect = lower value 0.95 | locus YLR370C, strain arc18, stronger effect = lower value 1.01 | locus YLR384C, strain iki3, stronger effect = lower value 1.01 | locus YML016C, strain PPZ1, stronger effect = lower value 0.964 | locus YML120C, strain ndi1, stronger effect = lower value 0.997 | locus YML124C, strain tub3, stronger effect = lower value 0.972 | locus YMR058W, strain fet3, stronger effect = lower value 1 | locus YMR078C, strain ctf18, stronger effect = lower value 0.967 | locus YMR125W, strain sto1, stronger effect = lower value 1.01 | locus YMR129W, stronger effect = lower value 1.01 | locus YMR205C, strain PFK2, stronger effect = lower value 0.995 | locus YMR231W, strain pep5, stronger effect = lower value 0.992 | [3] 0.663 | locus YNL067W, strain RPL9B, stronger effect = lower value 0.908 | locus YNL071W, strain lat1, stronger effect = lower value 1 | locus YNL153C, strain GIM3, stronger effect = lower value 0.931 | locus YNL183C, strain NPR1, stronger effect = lower value 0.977 | locus YNL209W, strain ssb2, stronger effect = lower value 1.01 | locus YNL248C, strain rpa49, stronger effect = lower value 0.999 | locus YNL250W, strain rad50, stronger effect = lower value 0.961 | locus YNL271C, strain bni1, stronger effect = lower value 0.945 | locus YNL298W, strain CLA4, stronger effect = lower value 0.928 | locus YNL322C, strain KRE1 (second series), stronger effect = lower value 1.01 | [4] 0.945 | locus YNR049C, strain mso1, stronger effect = lower value 1.02 | locus YOL012C, strain htz1 0.771 | locus YOR001W, strain rrp6, stronger effect = lower value 1 | locus YOR061W, strain CKA2, stronger effect = lower value 0.941 | locus YOR069W, strain VPS5, stronger effect = lower value 0.927 | locus YOR070C, strain gyp1, stronger effect = lower value 1 | locus YOR080W, strain dia2, stronger effect = lower value 1 | locus YOR083W, strain WHI5, stronger effect = lower value 0.994 | locus YOR106W, strain vam3, stronger effect = lower value 0.956 | locus YOR136W, strain idh2, stronger effect = lower value 0.936 | locus YOR231W, strain MKK1, stronger effect = lower value 0.991 | locus YOR265W, strain rbl2, stronger effect = lower value 1.02 | locus YOR270C, strain vph1, stronger effect = lower value 0.998 | locus YOR290C, strain snf2, stronger effect = lower value 0.995 | locus YOR316C, strain cot1, stronger effect = lower value 0.961 | locus YPL051W, strain arl3, stronger effect = lower value 0.973 | locus YPL078C, strain atp4, stronger effect = lower value 0.998 | locus YPL106C, strain sse1, stronger effect = lower value 0.996 | locus YPL240C, strain hsp82, stronger effect = lower value 1.01 | locus YPL241C, strain CIN2, stronger effect = lower value 0.973 | locus YPL256C, strain CLN2, stronger effect = lower value 1.05 | locus YPR119W, strain clb2, stronger effect = lower value 0.964 | locus YPR141C, strain kar3, stronger effect = lower value 0.977 | locus YPR167C, strain met16, stronger effect = lower value 0.969
0.863 (active) and 1.04 (inactive): locus YHR030C, strain SLT2, stronger effect = lower value
active: locus YDL074C, strain BRE1, stronger effect = lower value 0.725 | locus YDL192W, strain arf1, stronger effect = lower value 0.729 | locus YDR101C, strain arx1, stronger effect = lower value 0.878 | locus YDR502C, strain sam2, stronger effect = lower value 0.846 | locus YEL061C, strain CIN8, stronger effect = lower value 0.864 | locus YER167W, strain BCK2, stronger effect = lower value 0.872 | locus YGL086W, strain mad1, stronger effect = lower value 0.854 | [1] 0.803 | locus YGR135W, strain pre9, stronger effect = lower value 0.86 | locus YGR252W, strain gcn5, stronger effect = lower value 0.687 | locus YHR129C, strain ARP1, stronger effect = lower value 0.857 | locus YHR200W, strain rpn10, stronger effect = lower value 0.879 | locus YIL066C, strain RNR3, stronger effect = lower value 0.841 | locus YJR043C, strain POL32, stronger effect = lower value 0.788 | locus YKL009W, strain mrt4, stronger effect = lower value 0.87 | locus YKR001C, strain vps1, stronger effect = lower value 0.608 | locus YLR268W, strain sec22, stronger effect = lower value 0.872 | locus YLR330W, strain CHS5, stronger effect = lower value 0.84 | locus YLR342W, strain FKS1 (second series), stronger effect = lower value 0.785 | locus YLR371W, strain rom2, stronger effect = lower value 0.793 | locus YLR418C, strain cdc73, stronger effect = lower value 0.583 | locus YML032C, strain rad52, stronger effect = lower value 0.886 | locus YMR223W, strain ubp8, stronger effect = lower value 0.89 | [2] 0.883 | locus YNL233W, strain BNI4, stronger effect = lower value 0.823 | locus YNL307C, strain MCK1, stronger effect = lower value 0.857 | locus YNR052C, strain pop2, stronger effect = lower value 0.914 | locus YOL147C, strain pex11, stronger effect = lower value 0.868 | locus YOR144C, strain elg1, stronger effect = lower value 0.932 | locus YOR184W, strain ser1, stronger effect = lower value 0.623 | locus YPR163C, strain tif3, stronger effect = lower value 0.842 | strain wtn01, stronger effect = lower value 0.838

O=c1cc(O)cc(/C=C/c2ccc(O)c(O)c2)o1
inactive: locus YAL013W, strain DEP1, stronger effect = lower value 0.981 | [5] 0.986 | [6] 0.988 | locus YDR150W, strain NUM1, stronger effect = lower value 0.978 | [7] 0.995 | locus YER002W, strain NOP16, stronger effect = lower value 0.999 | [1] 0.985 | locus YGR229C, strain SMI1, stronger effect = lower value 0.966 | locus YJR075W, strain HOC1, stronger effect = lower value 0.988 | [2] 1 | [3] 1.01 | [8] 0.988 | [9] 0.986 | locus YNL224C, strain SQS1, stronger effect = lower value 1.02 | [10] 0.975 | locus YPL055C, strain LGE1, stronger effect = lower value 0.978

Oc1cc(O)cc(/C=C/c2ccc(O)c(O)c2)c1
inactive: [5] 1.01 | [6] 0.992 | [7] 0.955 | [2] 1.01 | [3] 0.979 | [9] 1 | [4] 0.989 | [10] 0.993
active: [1] 0.691 | [8] 0.71
